Screens: PubChem BioAssay, The Scripps Research Institute Molecular Screening Center
hgDAF-12 ag: H. glycines DAF-12 receptor agonists, primary screen, cell-based, luminescence, HEK293, GAL4 fusion, UAS-luciferase | HEK293 GAL4-hgDAF12 UAS-luciferase reporter, agonist luminescence; normalized to butyrate control | activation, % at 6.8 µM | 370,000 compounds, 1.8% hits | AID 687014, 2013;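 active means activation above a cutoff set at the mean of all screened compounds plus 3 SD, cut at about 10% in these data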;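 further: 0% = DMSO wells and 100% = sodium butyrate wells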
DAX1 inh-1: DAX1 (NR0B1) inhibitors on StAR promoter, primary screen, cell-based, luminescence, SF-1 (NR5A1), full-length DAX-1; HEK293T StAR-luciferase reporter, SF-1/DAX-1 repression relief; inhibition, % at 6.8 µM; 370,000 compounds, 1.1% hits; AID 652010, 2013;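 active means inhibition above the mean over all tested compounds plus 3 SD, cut at about 3.6% in these data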;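 further: 0% = DAX-1 cells with DMSO and 100% = cells lacking DAX-1 with DMSO; higher inhibition means more luminescence from relief of DAX-1 repression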
ssDAF-12 act: S. stercoralis DAF-12 nuclear receptor activators, primary screen, cell-based, luminescence, HEK293, GRIP1 co-expression, lit1-tk-luc. Nuclear hormone receptor DAF-12 (Strongyloides stercoralis). HEK293 ssDAF-12/GRIP1 lit1-tk-luc reporter; % of 3 µM dafachronic acid response. activation, % at 6.8 µM. 370,000 compounds, 1% hits. AID 652126, 2013;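 active means activation above the mean over all tested compounds plus 3 SD, cut at about 0.9% in these data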;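 further: 0% = DMSO-only wells and 100% = 3 µM delta7-dafachronic acid wells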
DAX1 inh-2: DAX1 (NR0B1) inhibitors, primary screen, cell-based, HEK293, Gal4-DAX1, luciferase luminescence; Nuclear receptor subfamily 0 group B member 1 (Homo sapiens), P51843; HEK293 Gal4-DAX1 luciferase reporter; inhibition, % at 6.75 µM; 340,000 compounds, 0.99% hits;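 active means inhibition above the mean over all tested compounds plus 3 SD, cut at about 4.2% in these data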;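 further: 0% = DAX1-transfected cells with DMSO and 100% = empty-vector control cells with DMSO; inhibition shows as a rise in luminescence from relieved DAX1 repression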
Target sequence (P51843 207-470 limits assumed): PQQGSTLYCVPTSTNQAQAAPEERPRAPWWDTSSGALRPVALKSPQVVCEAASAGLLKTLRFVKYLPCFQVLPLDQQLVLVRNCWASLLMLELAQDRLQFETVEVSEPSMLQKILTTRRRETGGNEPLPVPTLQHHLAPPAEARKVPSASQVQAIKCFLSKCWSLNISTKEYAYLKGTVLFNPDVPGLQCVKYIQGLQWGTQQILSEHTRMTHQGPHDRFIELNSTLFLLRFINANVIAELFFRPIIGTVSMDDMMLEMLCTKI
hcDAF-12 act: H. contortus DAF-12 nuclear receptor activators, primary screen, cell-based, luminescence, HEK293, lit1-tk-luc reporter. HEK293 hcDAF-12 lit1-tk-luc reporter; 0% DMSO, 100% Δ7-dafachronic acid. activation, % at 6.8 µM. 370,000 compounds, 1.4% hits. AID 652067, 2013;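 active means activation above the mean of all tested compounds plus 3 SD, cut at about 5.5% in these data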;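 further: 100% = response to 3 µM Δ7-dafachronic acid high control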
* = called active by the depositor. A selection: hits, their analogues and other compounds. The true share with any hit is near 4.1%.

Results for Cc1ccc(Nc2ccc(C(=O)O)cc2N)cc1 ?
hgDAF-12 ag: 6.8; DAX1 inh-1: 2.6; ssDAF-12 act: 1.1*; hcDAF-12 act: 1.8

Results for O=C(OCc1ccc(Br)cc1)c1cc([N+](=O)[O-])ccc1N1CCOCC1 ?
hgDAF-12 ag: -2.4; DAX1 inh-1: -2.1; ssDAF-12 act: -0.9; DAX1 inh-2: -1.9; hcDAF-12 act: -1.1

How did CCOC(=O)c1ccc(NC(=O)CSc2nnc(-c3cccc(C)c3)n2C)cc1 do in these assays?
hgDAF-12 ag: 0.1; DAX1 inh-1: -2.3; ssDAF-12 act: -1.8; hcDAF-12 act: -5.4

What do the screens show for `Clc1cccc2sc(N3CCCC3)nc12`?
hgDAF-12 ag: 3.2; DAX1 inh-1: 0.5; ssDAF-12 act: 0.0; DAX1 inh-2: 0.4; hcDAF-12 act: 1.1

How did CCNS(=O)(=O)c1ccc(-c2ccc(-n3cnnn3)cc2)cc1 do in these assays?
hgDAF-12 ag: -3.1; DAX1 inh-1: -0.9; ssDAF-12 act: -0.6; DAX1 inh-2: 6.3*; hcDAF-12 act: 0.1

What do the screens show for `O=C(OCc1cn(Cc2cc(F)cc(F)c2)nn1)N1CCOCC1`?
hgDAF-12 ag: -1.7; DAX1 inh-1: 0.0; ssDAF-12 act: -1.6; hcDAF-12 act: 0.8

What do the screens show for `Cc1cc(Br)ccc1OCc1nnc(-c2ccccc2)o1`?
hgDAF-12 ag: 3.6; DAX1 inh-1: 0.7; ssDAF-12 act: -1.2; hcDAF-12 act: 0.5

Results for c1cncc(Cc2cc3ccccc3[nH]2)c1 ?
hgDAF-12 ag: -0.5; DAX1 inh-1: -0.3; ssDAF-12 act: -0.5; DAX1 inh-2: -0.7; hcDAF-12 act: 3.9

Results for O=C(COc1cccc(Cl)c1)N/N=C\c1cc2ccccc2nc1Cl ?
hgDAF-12 ag: -2.7; DAX1 inh-1: 0.1; ssDAF-12 act: -1.4; DAX1 inh-2: 1.0; hcDAF-12 act: 1.9

Results for Cc1ccc(S(=O)(=O)N2CCC(C(=O)Nc3cccnc3)CC2)cc1 ?
hgDAF-12 ag: -2.1; DAX1 inh-1: -0.2; ssDAF-12 act: -1.5; DAX1 inh-2: 5.4*; hcDAF-12 act: 0.2

What do the screens show for `CC(=O)Nc1ccc(-c2nc3cc(Cl)ccc3o2)cc1`?
hgDAF-12 ag: 10.8*; DAX1 inh-1: 3.2; ssDAF-12 act: 0.5; DAX1 inh-2: 5.5*; hcDAF-12 act: 5.5

How did Nc1ccc(OCc2ccccc2)cc1 do in these assays?
hgDAF-12 ag: 5.0; DAX1 inh-1: 0.9; ssDAF-12 act: -0.7; DAX1 inh-2: 4.2; hcDAF-12 act: -2.1

What do the screens show for `CC(OC(=O)CC1Sc2ccccc2NC1=O)C(=O)N(C)Cc1ccccc1` (stereo not given)?
hgDAF-12 ag: 2.6; DAX1 inh-1: 1.0; ssDAF-12 act: 1.0*; DAX1 inh-2: 1.7; hcDAF-12 act: 1.6

Results for O=C(NC(=S)NCc1nc2ccccc2[nH]1)c1ccccc1F ?
hgDAF-12 ag: 8.2; DAX1 inh-1: 2.4; ssDAF-12 act: -0.4; DAX1 inh-2: 2.0; hcDAF-12 act: 6.3*

Results for CCN1CCN(CC(=O)N/N=C/c2ccc(F)cc2F)CC1 ?
hgDAF-12 ag: 1.3; DAX1 inh-1: -0.5; ssDAF-12 act: 1.1*; DAX1 inh-2: -0.7; hcDAF-12 act: -0.2

What do the screens show for `N#Cc1ccc(Cl)cc1NC(=O)CN1C(=O)C(=O)N(CCC2=CCCCC2)C1=O`?
hgDAF-12 ag: 2.0; DAX1 inh-1: -0.2; ssDAF-12 act: 1.2*; DAX1 inh-2: -0.3; hcDAF-12 act: 4.3

What do the screens show for `CCc1ccc(N(CC(=O)Nc2ccccc2C(=O)N2CCOCC2)S(C)(=O)=O)cc1`?
hgDAF-12 ag: -0.7; DAX1 inh-1: -0.7; ssDAF-12 act: 1.5*; DAX1 inh-2: -0.6; hcDAF-12 act: -0.4

Results for O=C(Nc1ccc(N2C(=O)[C@@H]3[C@H](C2=O)[C@@H]2C=C[C@H]3C2)c(Cl)c1)c1ccccn1 ?
hgDAF-12 ag: 11.7*; ssDAF-12 act: -0.4; hcDAF-12 act: 4.2

Results for COc1ccc(N2C(=O)c3n[nH]c(C)c3C2c2ccccc2)cc1 (stereo not given) ?
hgDAF-12 ag: 1.6; DAX1 inh-1: 0.8; ssDAF-12 act: -0.5; hcDAF-12 act: -0.8

How did CCOC(=O)c1cnc2c(N=Nc3cccc(Cl)c3)c(N)nn2c1N do in these assays?
hgDAF-12 ag: 1.2; DAX1 inh-1: -0.2; ssDAF-12 act: -0.8; hcDAF-12 act: 0.8

Results for COc1ccccc1-c1nn2c(-c3ccco3)nnc2s1 ?
hgDAF-12 ag: 7.9; DAX1 inh-1: 2.9; ssDAF-12 act: -0.1; DAX1 inh-2: 5.9*; hcDAF-12 act: 1.9

What do the screens show for `CC(=O)/C(=N\Nc1ccccc1)Sc1nnc(-c2ccccc2)n1-c1ccccc1`?
hgDAF-12 ag: 0.6; DAX1 inh-1: -0.1; ssDAF-12 act: -1.3; DAX1 inh-2: 0.5; hcDAF-12 act: -0.7

Results for O=C(Nc1ccccn1)N1CCOCC1 ?
hgDAF-12 ag: 2.9; DAX1 inh-1: 0.1; ssDAF-12 act: -1.2; DAX1 inh-2: 1.5; hcDAF-12 act: 1.0

What do the screens show for `COc1ccc(-n2ncc3c(Nc4cccc(C)c4)ncnc32)cc1`?
hgDAF-12 ag: 3.5; DAX1 inh-1: 1.2; ssDAF-12 act: -1.2; DAX1 inh-2: 0.4; hcDAF-12 act: -1.3

What do the screens show for `CC1(NC(=S)NCCCCCCNC(=S)NC2(C)CCS(=O)(=O)C2)CCS(=O)(=O)C1` (stereo not given)?
hgDAF-12 ag: -0.4; DAX1 inh-1: 0.7; ssDAF-12 act: -2.1; DAX1 inh-2: 5.0*; hcDAF-12 act: -1.2

How did C[C@@H]1[C@@H](O)C[C@]2(C[C@@H](O)c3ccccc3O2)O[C@H]1c1ccccc1 do in these assays?
hgDAF-12 ag: 4.9; DAX1 inh-1: 0.5; ssDAF-12 act: -1.2; hcDAF-12 act: -1.3

How did O=C(CC1CCCC1)Nc1nnc(C2CC2)s1 do in these assays?
hgDAF-12 ag: 3.4; DAX1 inh-1: -0.1; ssDAF-12 act: -1.0; DAX1 inh-2: 4.6*; hcDAF-12 act: -0.2

Results for O=C(c1ccc(Cl)c(Cl)c1)c1cnc(Nc2ccccc2)s1 ?
hgDAF-12 ag: 1.5; DAX1 inh-1: -0.8; ssDAF-12 act: -0.8; DAX1 inh-2: -0.5; hcDAF-12 act: -0.5

What do the screens show for `CS(=O)(=O)c1cccc(-c2nnc(NC(=O)CCS(=O)(=O)c3ccccc3)o2)c1`?
hgDAF-12 ag: 3.3; DAX1 inh-1: 0.7; ssDAF-12 act: -0.4; DAX1 inh-2: 4.6*; hcDAF-12 act: 0.9

Results for CC(C)c1ccc(/C=C/C(=O)N2CCOCC2)cc1 ?
hgDAF-12 ag: 6.4; DAX1 inh-1: 2.9; ssDAF-12 act: 0.9*; DAX1 inh-2: 6.2*; hcDAF-12 act: 0.1
